# Most compounds without a hit are left out; they make up all but 2.4% or so of the library.
# PERK inhibitor = human PERK inhibition, primary cell-based screen | CHO PERK-DD fusion, SEAP luminescence translation reporter | inhibition, % at 5.6 µM | actives 0.17% (n = 220,000) | AID 1416;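 active = inhibition above the mean inhibition of all tested compounds plus 3 SD, set separately per screening campaign, cut at about 2.9% in these data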;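 also: PERK kinase domain activated by AP20187 dimerizer at 100 nM; 0% = DMSO with dimerizer and 100% = rapamycin at 8.4 µM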
# Target sequence (Q9NZJ5 whole entry, looked up, the tested form may be a part): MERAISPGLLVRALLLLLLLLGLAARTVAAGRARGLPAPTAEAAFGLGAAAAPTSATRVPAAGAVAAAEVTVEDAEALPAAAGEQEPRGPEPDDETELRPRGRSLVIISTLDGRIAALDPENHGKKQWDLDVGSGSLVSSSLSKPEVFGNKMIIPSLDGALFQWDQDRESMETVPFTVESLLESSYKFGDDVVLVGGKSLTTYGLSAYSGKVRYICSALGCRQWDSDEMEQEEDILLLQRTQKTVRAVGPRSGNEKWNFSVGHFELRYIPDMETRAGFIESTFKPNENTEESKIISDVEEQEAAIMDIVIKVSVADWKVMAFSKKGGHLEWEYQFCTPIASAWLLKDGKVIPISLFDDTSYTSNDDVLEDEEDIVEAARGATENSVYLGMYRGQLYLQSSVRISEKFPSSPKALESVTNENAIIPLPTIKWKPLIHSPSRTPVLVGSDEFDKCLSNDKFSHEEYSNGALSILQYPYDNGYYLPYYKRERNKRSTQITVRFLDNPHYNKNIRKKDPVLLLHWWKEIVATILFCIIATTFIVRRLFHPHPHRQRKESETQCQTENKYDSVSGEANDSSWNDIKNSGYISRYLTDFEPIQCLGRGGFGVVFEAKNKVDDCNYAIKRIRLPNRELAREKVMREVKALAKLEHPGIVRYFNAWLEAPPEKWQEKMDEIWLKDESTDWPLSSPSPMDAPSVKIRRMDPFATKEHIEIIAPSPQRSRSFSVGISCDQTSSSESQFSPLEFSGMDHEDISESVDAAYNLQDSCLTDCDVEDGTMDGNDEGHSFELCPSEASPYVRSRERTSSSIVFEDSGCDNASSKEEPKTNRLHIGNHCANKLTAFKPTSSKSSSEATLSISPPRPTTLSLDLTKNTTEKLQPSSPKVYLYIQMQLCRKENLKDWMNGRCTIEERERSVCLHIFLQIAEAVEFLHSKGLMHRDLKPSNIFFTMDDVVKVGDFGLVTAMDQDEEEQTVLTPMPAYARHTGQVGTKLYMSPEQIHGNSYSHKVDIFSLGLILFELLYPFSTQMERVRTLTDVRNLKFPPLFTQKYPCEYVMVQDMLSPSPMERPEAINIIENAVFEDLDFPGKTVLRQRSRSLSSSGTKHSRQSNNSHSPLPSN
# eIF4E-4G inh = inhibitors of eIF4E and eIF4G interaction in translation initiation | inhibition, % at 21.7 µM | actives 0.37% (n = 220,000) | TR-FRET eIF4E-eIF4GI(517-606) binding, 2 h | AID 782;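 active = inhibition above about 30%, limit read from the data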;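 also: 0% = full FRET control wells and 100% = background wells lacking eIF4GI fragment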
# MLLE-PAM2 inh = inhibitors of microRNA-mediated deadenylation, human PABP1 MLLE binding; P11940; GST-MLLE / FITC-PAM2 fluorescence polarization; inhibition, % at 20 µM; actives 0.36% (n = 360,000); AID 588489; in the data active = inhibition above about 35%, passing the limit was not always enough;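 also: plate controls were DMSO wells with GST-MLLE for no effect and wells lacking GST-MLLE protein for full effect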
# eIF4H FP inh = inhibitors of RNA binding by human eIF4H; eIF4H fluorescence polarization binding assay; inhibition, % at 35 µM; actives 0.94% (n = 290,000); AID 2012;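 also: calls also rest on retests at 20 µM and on dose response follow-up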
# M18AAP inhibitor = blocks P. falciparum M18 aspartyl aminopeptidase | recombinant PfM18AAP, H-Glu-NHMec fluorogenic cleavage | actives 1.2% (n = 290,000) | inhibition, % at 7.35 µM;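 active = inhibition above the campaign mean inhibition over all tested compounds plus 3 SD, cut at about 28% in these data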;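 also: 0% = plate median of test compound wells and 100% = 2 mM ZnCl2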
# PABP polyA inh = PABP-poly(A) binding inhibition; P11940; PABP-poly(A) RNA binding, fluorescence polarization; inhibition, % at 35 µM; actives 1% (n = 290,000);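 also: calls also rest on retests at 20 µM and on dose response follow-up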
# * hit, by the source's call; ? = inconclusive; / = not tested or not shown. Unless noted, no rule for the calls is given here.
SMILES,PERK inhibitor,eIF4E-4G inh,MLLE-PAM2 inh,eIF4H FP inh,M18AAP inhibitor,PABP polyA inh
NC(=O)NC(=O)COC(=O)c1ccc(Cl)c(S(=O)(=O)N(Cc2ccccc2)c2ccc(Cl)cc2)c1,-1.2,3.2,7.5,83.4,-8.3,16.3*
Cc1cc2nc(-c3ccc4c(c3)CCC4)ccn2n1,0.8,4.6,3.3,-6.1,-8.6,3.3
Cc1ccc(C2CC(=O)N3CN(Cc4ccco4)CSC3=C2C#N)cc1 (stereo unspecified),1.2,9.2,-3.5,-1.6,30.9*,16.5
O=C(NC1CCCCCCC1)c1ccc2c(c1)OCO2,0.3,32.1*,-7.4,-14.4,2.1,1.9
COc1ccccc1CNC(=O)c1cc(S(=O)(=O)N2CCOCC2)cn1C,/,/,12.5,-1.6,-5.0,-5.6
O=C(CNC(=O)N1CC(=O)Nc2ccccc21)NCCc1cccc(F)c1,/,/,4.9,1.9,-7.2,1.1
CN1CCN(C(=O)c2cc3c(=O)n4ccccc4nc3s2)CC1,/,/,-12.4,-4.2,28.8*,8.2
Cc1cc2nccc(-c3ccc(Cl)c([N+](=O)[O-])c3)n2n1,0.5,-1.1,3.8,-1.3,2.1,2.7
C/C(O)=c1/c(=O)nc2cccc3c2=c1c1ccccc1c3=O,/,/,46.8*,?,10.9,?
Cc1cnc(CNC(=O)c2ccc3sc([C@H]4C[C@H](O)[C@@H](CO)O4)nc3c2)cn1,/,/,-0.3,/,/,/
NC(=O)c1c(N)sc2c1CCCCC2,0.4,/,12.5,20.5,22.3,48.2
COc1ccc(Cc2nnc(NS(=O)(=O)c3ccc(Cl)cc3)s2)cc1OC,0.9,-0.2,20.6,0.9,-4.5,19.1
CCC(=O)Nc1sc2c(c1C(N)=O)CCN(Cc1ccccc1)C2,/,/,2.6,95.5,18.1,31.8*
Cc1cccc(OCC(=O)N2CCc3ccccc3C2)c1C,/,/,-5.3,/,/,/
O=C(CSCC(=O)N1CCCCC1)Nc1nc(-c2ccccc2)c(-c2ccccc2)s1,-0.9,-15.1,-14.5,80.2*,4.4,17.2*
CC(=O)c1ccc(NC(=S)NCCc2ccc(S(N)(=O)=O)cc2)cc1,0.9,-3.0,40.4*,5.3,0.0,1.2
CSc1ccc(/C=N/Nc2cccc(C(=O)O)c2)cc1,-0.2,34.5*,9.0,104.2,19.0,9.9
Cc1ccc(C(=S)N2CCCCCC2)cc1,/,/,24.3,-1.6,3.2,2.6
O=C1CN(c2ccccc2)C(=S)N1C(=O)c1ccc(Br)cc1,/,/,18.6,-8.4,-10.2,-6.2
c1ccc(CSc2nnc(-c3ccccc3)c(-c3ccccc3)n2)cc1,/,/,-8.6,/,/,/
Cc1cccc(C(=O)OCC(=O)Nc2c(C)n(C)n(-c3ccccc3)c2=O)c1,/,/,4.0,/,/,/
Cc1ccc(-c2csc(NC(=O)CSc3nc4ccccc4c(=O)n3CCCN(C)C)n2)cc1,0.3,31.0*,-6.3,-8.1,0.4,27.4
Cc1cc(NC(=O)CN2C(=O)NC3(CCCCC3)C2=O)ccc1N1CCCC1,/,/,-4.8,/,/,/
C[C@H]1CN=C(Nc2ccccc2)N1CCC1CCCC1,/,/,-4.7,3.2,2.1,-10.7
Cc1cc(C)n(-c2nnc3n2N=C(c2ccccc2)CS3)n1,0.5,41.7*,-21.0,1.6,9.5,3.5
SMILES,PERK inhibitor,eIF4E-4G inh,MLLE-PAM2 inh,eIF4H FP inh,M18AAP inhibitor,PABP polyA inh
N#CC1=C(N)C(C#N)(C#N)C(c2cccnc2)C2CN(C(=O)OCc3ccccc3)CC=C12 (stereo unspecified),-1.1,0.1,20.9,65.8*,-7.6,-0.3
Cc1ccc(-c2csc3ncn(CC#N)c(=O)c23)cc1,0.7,8.6,-18.5,38.7,-5.0,41.3
CC(=O)Nc1ccc2c3c(cccc13)C(=O)N(c1ccccc1)C2=O,1.2,-0.2,12.9,-4.0,2.1,9.8
COc1cc(/C=C2\SC(=S)N(NC(=O)c3ccccc3O)C2=O)ccc1O,/,/,-152.5,24.4,14.8,-8.4
COc1cc(/C=C2\CCCc3c2nc2ccccc2c3C(=O)O)cc([N+](=O)[O-])c1O,/,/,20.2,79.5*,13.0,48.9*
CC1(OC(=O)CCc2ccccc2)C(=O)C=C2C=C(c3ccsc3)OC=C2C1=O (stereo unspecified),/,9.4,/,69.9*,/,33.8*
C=C(C)[C@@H]1C2=CC(C(=O)OC)=C(C[C@H](C(=C)C)[C@H]3O[C@H]3C3=C[C@H]1OC3=O)O2,/,/,29.1,/,/,/
NC(=O)c1ccc2c(=O)c(O)c(-c3cc(Cl)c(N)c(Cl)c3)[nH]c2c1,/,/,13.0,16.6,51.4*,4.3
O=C(Cn1cc(C(=O)COc2ccccc2)c2ccccc21)NCc1ccco1,-1.8,1.7,-40.6,35.5*,9.8,54.9
N#CC12COC3(CCCCC3C1(C#N)C#N)OC2=N (stereo unspecified),0.3,-2.7,49.1*,?,4.5,?
CCN(CC)CCSc1nnc2c3cc(F)ccc3n(Cc3ccccc3)c2n1,/,/,-8.1,-11.3,12.0,-4.5
O=C(COc1ccccc1)N=C1SC2CS(=O)(=O)CC2N1c1cccc(F)c1 (stereo unspecified),/,/,2.4,-1.1,-4.1,7.1
Cn1c(SCC(=O)Nc2nncs2)nnc1C1CC1,/,/,-11.3,89.5*,5.5,79.6*
CC1CN(C(=O)c2cccs2)CCN1C(=O)c1cccs1 (stereo unspecified),-0.6,1.2,7.6,12.5,-4.8,0.9
Fc1ccc2c(c1)c1n[nH]c(=S)nc1n2CCc1ccccc1,/,/,40.3*,-10.2,2.8,5.3
O=C(O)c1ccc(Cn2cnc3c(=O)[nH]cnc32)cc1,/,/,22.5,/,/,/
CC(=O)N1CCc2c(sc(NC(=O)c3ccc([N+](=O)[O-])o3)c2C(N)=O)C1,/,/,1.9,/,/,/
COc1cc2cc(CN(Cc3nnnn3Cc3ccccc3)CC3CCCO3)c(=O)[nH]c2cc1OC (stereo unspecified),-0.8,3.8,16.7,53.6*,19.7,68.3*
COC(=O)CSc1[nH]c2ccccc2c1[N+](=O)[O-],1.4,-9.1,39.3*,-4.1,-3.9,-4.0
O=C(O)c1nn(Cc2ncc(-c3cccc(Cl)c3)o2)c(=O)c2ccccc12,/,/,-21.5,-11.6,11.0,-6.2
O=S(=O)(O)c1cc(O)c2cc(Nc3ccccc3)ccc2c1,/,/,46.4*,/,/,/
CCCNC(=O)N(C)C[C@H]1Oc2ncc(Br)cc2C(=O)N([C@H](C)CO)C[C@H]1C,/,/,-4.8,/,/,/
CCC(=O)Nc1ccc(C(=O)Nc2cccnc2)cc1,0.8,-3.8,-11.8,51.9*,4.4,98.3*
COc1ccc(C(=O)COC(=O)CCc2ccccc2)cc1,2.4,-3.0,6.7,-9.3,29.6*,-4.2
Fc1ccc(NC(=S)Nc2ccc(Br)cc2)cc1,1.1,-3.1,40.2*,1.1,-5.1,2.3
O=S(=O)(c1ccc(Br)cc1)N1CCC2(CC1)OCCO2,/,/,0.0,1.6,1.9,10.5

# Bioassay records deposited in PubChem by several laboratories.
